# The full list was thinned out, with hits kept by preference.
# TbREL1 inh = TbREL1 RNA ligase inhibitors, primary screen, biochemical, FRET fluorescence; RNA-editing ligase 1, mitochondrial (Trypanosoma brucei brucei), P86926; TbREL1 RNA ligation; inhibition, % at 9.66 µM; actives 0.49% (n = 89,000); AID 1117264, 2014;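 active = inhibition above the mean inhibition across all screened compounds plus 3 SD, cut at about 11% in these data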
# Target sequence (P86926 whole entry, looked up): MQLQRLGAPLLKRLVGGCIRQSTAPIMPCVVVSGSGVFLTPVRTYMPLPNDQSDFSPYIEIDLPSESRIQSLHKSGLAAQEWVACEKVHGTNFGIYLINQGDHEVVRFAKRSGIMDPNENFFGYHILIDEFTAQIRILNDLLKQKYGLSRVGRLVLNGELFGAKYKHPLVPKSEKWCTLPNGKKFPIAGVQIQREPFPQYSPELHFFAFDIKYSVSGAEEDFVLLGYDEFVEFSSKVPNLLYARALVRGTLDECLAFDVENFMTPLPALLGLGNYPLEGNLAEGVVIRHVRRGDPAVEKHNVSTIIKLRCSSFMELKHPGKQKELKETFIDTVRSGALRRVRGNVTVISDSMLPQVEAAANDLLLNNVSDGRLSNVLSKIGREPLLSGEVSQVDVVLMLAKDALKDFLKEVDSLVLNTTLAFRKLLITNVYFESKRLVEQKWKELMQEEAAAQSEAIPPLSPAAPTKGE
# TbREL1 confirm = TbREL1 RNA ligase inhibitors, confirmation, biochemical, FRET fluorescence, triplicate; inhibition, % at 9.66 µM; shares compounds with TbREL1 inh; TbREL1 RNA ligation; actives 37% (n = 390);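 active = mean inhibition across replicates above a set limit taken from the earlier primary screen, cut at about 11% in these data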
# Hits are given with their value; n = inactive; x = no result shown.
SMILES,TbREL1 inh,TbREL1 confirm
COc1ccc(-c2cc(-c3nnc(SCc4cccc5ccccc45)n3N)[nH]n2)cc1,n,x
COc1ccccc1N(Cc1ccccc1)S(=O)(=O)c1cccc(C(=O)NC2CC(C)(C)NC(C)(C)C2)c1,11,14
COc1ccc(C[C@H]2CN3C(=NC[C@@H]3Cc3ccccc3)N2CCNC(=O)CCC2CCCCC2)cc1,21,18
CC(C)(C)c1ccc(-c2nnc(SCC(=O)Nc3ccc(S(=O)(=O)Nc4nccs4)cc3)n2-c2ccc(Cl)cc2)cc1,n,x
O=C1C(=O)N(Cc2ccc(-c3ccc(Cl)nc3)cc2)c2ccc(OC(F)(F)F)cc21,n,x
c1ccc(-c2cccc(CNc3nc(-c4ccccn4)nnc3-c3ccccc3)c2)cc1,n,x
O=C(Nc1ccc(C(=O)NN2C(=O)c3ccccc3C2=O)cc1)c1ccccc1,n,x
C/C(=N\NC(=O)C1CC1)c1ccc(C)c(C)c1,n,x
CN1CCN(c2ccc(NC(=O)c3cccs3)cc2)CC1,n,x
C[C@@H]1CN([C@@H](C)CN(C)C)C(=O)c2cc(NC(=O)Nc3ccccc3)ccc2O[C@@H](C)CCCCO[C@H]1CN(C)S(=O)(=O)c1ccc(F)cc1,n,x
C#CCOCCOCCOCCNc1nc(N2CCN(C(=O)[C@H](Cc3ccc(O)cc3)n3cc([C@@H](N)CC(C)C)nn3)CC2)nc(N2CCN(C(=O)[C@H](Cc3cc4ccccc4[nH]3)n3cc([C@@H](N)CC(C)C)nn3)CC2)n1,n,x
C/C(=N\NC(=O)C1CC1)c1ccc(OC(F)F)cc1,16.4,n
O=C1CSc2ccc(C(=O)N3CCCC(C(=O)N4CCOCC4)C3)cc2N1 (stereo not drawn),n,x
Oc1ccc(CNc2ccc(C(F)(F)F)cc2F)c2cccnc12,13,n
C=CCOC(=O)N1CCC(NS(=O)(=O)c2ccc3c(c2)CCN3C(C)=O)CC1,n,x
Clc1ccc(OCCCNCc2ccccc2)c(Br)c1,n,x
CC(C)c1ccc(NC(=O)CSc2nnc(-c3ccco3)n2C)cc1,n,x
CN1CCN(c2ccc(NC(=O)COc3ccccc3Cl)cc2)CC1,n,x
C[C@@H]1CN=C2N(CCNC(=O)CCC3CCCCC3)[C@H](Cc3ccc(O)cc3)CN21,n,x
CCn1c(NC(=O)c2ccc(C)cc2)c2ccccc2nc1=O,n,x
O=C(Nc1ccc(C(O)(C(F)(F)F)C(F)(F)F)cc1)c1ccc(Cl)cc1,n,x
C#CCOCCOCCOCCNc1nc(N2CCOCC2)nc(N2CCN(C(=O)[C@H](CCC(=O)O)n3cc(C(N)CO)nn3)CC2)n1 (stereo partly drawn),15.7,n
Nc1ccc(Oc2ccc3c(c2)OCO3)cc1,n,x
COc1cc2c(cc1NC(=O)CSc1nnc(-c3ccccc3F)n1-c1ccc(C)cc1)oc1ccccc12,n,x
O=C(NCC(c1ccccc1)c1ccccc1)[C@H](Cc1c[nH]c2ccccc12)NC1(C(=O)NC2CCCCC2)CCN(Cc2ccccc2)CC1,n,x
SMILES,TbREL1 inh,TbREL1 confirm
NS(=O)(=O)c1ccc(NC(=O)c2cc(=O)c3ccccc3o2)cc1,n,x
Cc1cc(Cl)c(OCCCNCc2ccccc2)c(Br)c1,12,11
Cc1nc(N2CCN(C(=O)C3CC3)CC2)c2c3c(sc2n1)CC(C)CC3 (stereo not drawn),n,x
NC(=NC(=O)/C=C/c1ccccc1Br)N(CC#Cc1ccccc1)CC#Cc1ccccc1,n,x
Cn1c(N=Nc2ccc(N3CCOCC3)cc2)[n+](C)c2ccccc21,23,27
COc1cc(NC(=O)C2CCCN(S(=O)(=O)c3cccc4cccnc34)C2)cc(OC)c1 (stereo not drawn),n,x
O=C(/C=C/c1ccco1)Oc1cc(Br)cc(/C=N/NC(=O)c2ccccc2O)c1,n,x
CN=c1scc(C)n1/N=C/c1ccc(O)c(O)c1O,27.9,37.9
Cc1ccc(N2C(=O)c3ccc(N)cc3C2=O)cc1C,n,x
COc1cccc(CNS(=O)(=O)c2ccccc2Br)c1,n,x
COc1cc(C=Nn2c(-c3ccc(F)cc3)n[nH]c2=S)ccc1OCc1ccccc1,n,x
Cc1cc(C)n(CCC(=O)N/N=C/c2ccc(O)cc2O)n1,12,n
O=C(NCc1ccccc1Cl)O[C@H]1CC[C@@]23CCCN2C(=O)CCC[C@H]3C1,n,x
Nc1ccc2oc(=O)c3ccccc3c2c1,n,x
NS(=O)(=O)c1ccc(NC(=O)c2cccc(N3C(=O)c4ccccc4C3=O)c2)cc1,12,23

# Source: PubChem
